Measurements reported in ChEMBL document CHEMBL1157539, “Thousands of chemical starting points for antimalarial lead identification” (Nature, 2010).

System: Plasmodium falciparum
Assay: GSK_TCMDC: Inhibition of Plasmodium falciparum 3D7 in whole red blood cells, using parasite LDH activity as an index of growth. Test compounds present at 2uM
Format: functional

Question: With `O=C(Nc1ccc(-c2ccccc2)cc1)Nc1cccc(Cn2cnc(N3CCCNCC3)cc2=O)c1.O=C(O)C(F)(F)F` as the compound, how does the Inhibition read?
Answer: The Inhibition was 88%.

Question: `O=C(O)C(F)(F)F.OCCN1CCN(Cc2ccc(-c3cccc(-c4nc5cc(F)ccc5[nH]4)c3)cc2)CC1` was tested. Which Inhibition did it give?
Answer: Its Inhibition is 100%.

Question: For `Fc1ccc(Nc2ccnc3cc(-c4cccc(CNCCN5CCOCC5)c4)ccc23)c(Cl)c1`, which Inhibition is on record?
Answer: Its Inhibition is 100%.

Question: How did the Inhibition turn out when `Cc1ccc(/C=C/C(=O)NC2CCC(N3CCC(c4ccccc4C)CC3)CC2)cc1C` (stereo unspecified) was run?
Answer: The Inhibition was 100%.

Question: With `O=C(N[C@@H](CC1CCCCC1)C(=O)NC1CCCc2ccccc21)c1ccc(O)c(-c2ccc(Cl)c(Cl)c2)c1` (stereo partly specified) as the compound, how does the Inhibition read?
Answer: The Inhibition was 98%.

Question: Which Inhibition does the source give for `CCN(C(=O)c1ccc(NC(=O)c2cccs2)cc1)c1nc2c(C)cccc2s1` here?
Answer: The Inhibition was 89%.

Question: For `Cc1[nH]c(C)c(-c2ccc(OCc3ccc(F)cc3)cc2)c(=O)c1Br`, which Inhibition is on record?
Answer: Its Inhibition is 98%.

Question: With `O=C(/C=C/c1ccc(Cl)c(Cl)c1)NCCCCCN1CC[C@H](NC(=O)c2sc3ccccc3c2Cl)C1` as the compound, how does the Inhibition read?
Answer: The Inhibition was 97%.

Question: Which Inhibition does the source give for `CC(=O)O.COc1ccc(CNc2ccc3nc(N)nc(N)c3c2)cc1` here?
Answer: Its Inhibition is 99%.

Question: With `Cc1ccc(NCc2cccc(F)c2)cc1S(=O)(=O)N[C@@H]1CCN(C#N)C1` as the compound, how does the Inhibition read?
Answer: Its Inhibition is 89%.

Question: How did the Inhibition turn out when `NC12CC3CC(CC(C3)C1)C2` [AMANTADINE] was run?
Answer: Its Inhibition is 98%.

Question: For `COc1ccccc1/C=C/C(=O)NC1CCC(CCN2CCc3ccc(-c4cc(C)no4)cc3CC2)CC1.Cl` (stereo unspecified), which Inhibition is on record?
Answer: The Inhibition was 95%.

Question: `COc1cc2ncnc(Nc3ccc(OCc4ccccc4)c(OCc4ccccc4)c3)c2cc1OC.Cl` was tested. Which Inhibition did it give?
Answer: The Inhibition was 100%.

Question: Which Inhibition does the source give for `CC(C)CCN(Cc1cncn1Cc1cccc(C(F)(F)F)c1)C(=O)c1cncc(-c2ccccc2)c1` here?
Answer: The Inhibition was 100%.

Question: With `CC(C)c1nc2c(N)nc(N)nc2nc1N` as the compound, how does the Inhibition read?
Answer: The Inhibition was 84%.

Question: With `CCOC(=O)c1cc(C(=O)NCCCCN2CCC(c3ccc4c(c3OC)CCCC4)CC2)ccc1-c1ccc(C(F)(F)F)cc1` as the compound, how does the Inhibition read?
Answer: Its Inhibition is 100%.

Question: With `COc1cc(-c2nc3ccc(N4CCN(C)CC4)cc3[nH]2)cc(OC)c1OC` as the compound, how does the Inhibition read?
Answer: Its Inhibition is 87%.

Question: With `O=C(Nc1ccc(-c2ccccc2)cc1)Nc1ccc2c(c1)CCNCC2.O=C(O)C(F)(F)F` as the compound, how does the Inhibition read?
Answer: Its Inhibition is 97%.

Question: `O=C(Nc1cccc(-c2nn3ccccc3c2-c2ccnc(Nc3cccc(N4CCCC4=O)c3)n2)c1)c1cc(F)ccc1F` was tested. Which Inhibition did it give?
Answer: Its Inhibition is 99%.

Question: How did the Inhibition turn out when `COc1ccc2nccc([C@@H](O)CN3CCC(NC(=O)/C=C/c4ccc5[nH]c(=O)ccc5c4)CC3)c2c1` was run?
Answer: The Inhibition was 96%.

Question: With `Cc1cc(=O)c2cc(Oc3cccc(OC(F)(F)F)c3)ccc2[nH]1` as the compound, how does the Inhibition read?
Answer: Its Inhibition is 90%.

Question: Which Inhibition does the source give for `O=C(/C=C/c1ccc2ccccc2c1)NCCCCCN1CCC(c2c[nH]c3ccccc23)CC1` here?
Answer: The Inhibition was 90%.

Question: With `O=[N+]([O-])c1cccc(S(=O)(=O)N2CCN(CC(O)COc3ccc(-c4ccccc4)cc3)CC2)c1` (stereo unspecified) as the compound, how does the Inhibition read?
Answer: Its Inhibition is 94%.

Question: How did the Inhibition turn out when `Cc1cc(NC(=O)Nc2cccc(N(C)C)c2)c2ccccc2n1` was run?
Answer: The Inhibition was 97%.

Question: Which Inhibition does the source give for `CC(=O)Nc1ccc(CN2CCC(NC(=O)c3ccc(-c4cccc(C(F)(F)F)c4)s3)CC2)cc1.O=C(O)C(F)(F)F` here?
Answer: The Inhibition was 100%.

Question: For `CCNc1cc(C(=O)N[C@@H](Cc2ccccc2)[C@H](O)CNCCc2cccc3ccccc23)cc(N2CCCC2=O)c1.O=CO`, which Inhibition is on record?
Answer: The Inhibition was 86%.

Question: With `NC1CCN(c2nc(NCCCc3ccc(O)cc3)nc(NCc3ccccc3-c3ccccc3)n2)CC1.O=C(O)C(F)(F)F` as the compound, how does the Inhibition read?
Answer: The Inhibition was 100%.

Question: With `COC(=O)c1ccc2nc(-c3ccc(/C=C/C(=O)NC4CCN(Cc5ccccc5)CC4)cc3)[nH]c2c1` as the compound, how does the Inhibition read?
Answer: Its Inhibition is 100%.

Question: How did the Inhibition turn out when `CCNc1cc(C(=O)N[C@@H](Cc2ccco2)[C@H](O)CNC2CCCCC2)cc(N2CCCCS2(=O)=O)c1.Cl` was run?
Answer: Its Inhibition is 91%.

Question: `COc1ccc(-c2ccc(NC(=O)c3cccc(Cl)c3)cc2)cc1CNC(C)C.O=C(O)C(F)(F)F` was tested. Which Inhibition did it give?
Answer: Its Inhibition is 100%.

Question: Which Inhibition does the source give for `O=[N+]([O-])c1ccc(Nc2nc(NCc3ccccc3)nc(N/N=C/c3ccccc3[N+](=O)[O-])n2)cc1` here?
Answer: Its Inhibition is 100%.

Question: For `COc1cc2nc(NCCc3ccccc3)nc(NCc3cnn(C)c3C)c2cc1OC`, which Inhibition is on record?
Answer: The Inhibition was 99%.

Question: With `CNS(=O)(=O)c1ccc2c(c1)nc(C1CCN(CC3CCC(NC(=O)/C=C/c4ccc(Cl)c(Cl)c4)CC3)CC1)n2C` (stereo unspecified) as the compound, how does the Inhibition read?
Answer: Its Inhibition is 100%.

Question: How did the Inhibition turn out when `Nc1nc(N)c2c(ccc3nn(C4CCCC4)cc32)n1` was run?
Answer: The Inhibition was 97%.

Question: Which Inhibition does the source give for `Clc1ccc(CNc2nc(NCCc3c[nH]cn3)nc(N3CCCC4CCCCC43)n2)cc1` (stereo unspecified) here?
Answer: Its Inhibition is 100%.

Question: How did the Inhibition turn out when `COc1cc(Nc2ncnc3cc(OC)c(OC)cc23)cc([N+](=O)[O-])c1.Cl` was run?
Answer: Its Inhibition is 97%.
